Results on nine substances are retold here after the supplement of paper PMC8728848.

Test in all cases: glycan array binding signal (z-score within array); higher = stronger binding
Experiment [1] relates to Kdn(a2-3)Gal(b1-4)GlcNAc. As to conditions: glycan notation: IUPAC condensed, linker removed. A digest of the protocol:
(§1)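 Glycan array data were curated from 3228 arrays in the Consortium for Functional Glycomics database and kept only where the protein sequence was available. Glycan names were converted to IUPAC-condensed notation, and columns mapping to the same glycan were averaged. The binding signal is a within-array Z-score, averaged across arrays of the same protein sequence at different concentrations or buffers and across linkers. Negative Z-scores can be read as non-binding.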

Experiment [2] concerns Kdn(a2-3)Gal(b1-4)[Fuc(a1-3)]GlcNAc. To be noted: glycan notation: IUPAC condensed, linker removed. A digest of the protocol: as §1
Experiment [3] has as its system Man(a1-2)Man(a1-3)[Man(a1-2)Man(a1-6)]Man(a1-6)[Man(a1-2)Man(a1-2)Man(a1-3)]Man(b1-4)GlcNAc(b1-4)GlcNAc. As to conditions: glycan notation: IUPAC condensed, linker removed. The method, boiled down:
as §1

Experiment [4] relates to Man(a1-2)Man(a1-2)Man(a1-3)Man. To be noted: glycan notation: IUPAC condensed, linker removed. A digest of the protocol: as §1
Experiment [5] has as its system Man(a1-2)Man(a1-2)Man(a1-6)[Man(a1-3)]Man. As to conditions: glycan notation: IUPAC condensed, linker removed. A digest of the protocol:
as §1

For experiment [6], the system named is Man(a1-2)Man(a1-3)[Man(a1-2)Man(a1-6)]Man(a1-6)[Man(a1-2)Man(a1-2)Man(a1-3)]Man. As to conditions: glycan notation: IUPAC condensed, linker removed. The method, boiled down:
as §1

In experiment [7] the test system is Kdn(a2-6)Gal(b1-4)GlcNAc. As to conditions: glycan notation: IUPAC condensed, linker removed. A digest of the protocol:
as §1

In experiment [8] the test system is Man(a1-2)Man(a1-2)Man(a1-3)[Man(a1-2)Man(a1-6)[Man(a1-3)]Man(a1-6)]Man(b1-4)GlcNAc(b1-4)GlcNAc. To be noted: glycan notation: IUPAC condensed, linker removed; mutation: D138V, E140I. A digest of the protocol:
as §1

Experiment [9] relates to Man(a1-2)Man(a1-2)Man(a1-3)[Man(a1-2)Man(a1-3)[Man(a1-2)Man(a1-6)]Man(a1-6)]Man(b1-4)GlcNAc(b1-4)GlcNAc. As to conditions: glycan notation: IUPAC condensed, linker removed. A digest of the protocol: as §1
Experiment [10] has as its system Man(a1-2)Man(a1-3)Man. To be noted: glycan notation: IUPAC condensed, linker removed. The method, boiled down: as §1

This is one part of a sample in which the strongest signals are shown more often than they occur.

Sequence of Avaren (Actinomycete K97) (chain, as listed by the source): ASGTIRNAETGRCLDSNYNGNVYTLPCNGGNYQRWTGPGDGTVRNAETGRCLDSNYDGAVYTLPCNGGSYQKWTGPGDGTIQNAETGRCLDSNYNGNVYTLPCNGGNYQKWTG
Sequence of CHI3L1 (Homo sapiens), P36222 (P36222 whole entry): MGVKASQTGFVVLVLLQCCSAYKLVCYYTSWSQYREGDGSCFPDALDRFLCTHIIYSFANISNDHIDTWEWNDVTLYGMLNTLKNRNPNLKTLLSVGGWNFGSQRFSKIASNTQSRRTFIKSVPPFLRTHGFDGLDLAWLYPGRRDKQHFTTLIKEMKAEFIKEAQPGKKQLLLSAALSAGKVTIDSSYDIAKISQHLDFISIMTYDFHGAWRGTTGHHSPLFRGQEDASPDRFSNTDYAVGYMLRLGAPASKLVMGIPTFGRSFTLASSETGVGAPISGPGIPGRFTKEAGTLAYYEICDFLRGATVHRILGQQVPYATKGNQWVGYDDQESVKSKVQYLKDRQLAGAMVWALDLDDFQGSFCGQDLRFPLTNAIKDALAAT
Sequence of C3b (Homo sapiens), P01024 (P01024 23-667): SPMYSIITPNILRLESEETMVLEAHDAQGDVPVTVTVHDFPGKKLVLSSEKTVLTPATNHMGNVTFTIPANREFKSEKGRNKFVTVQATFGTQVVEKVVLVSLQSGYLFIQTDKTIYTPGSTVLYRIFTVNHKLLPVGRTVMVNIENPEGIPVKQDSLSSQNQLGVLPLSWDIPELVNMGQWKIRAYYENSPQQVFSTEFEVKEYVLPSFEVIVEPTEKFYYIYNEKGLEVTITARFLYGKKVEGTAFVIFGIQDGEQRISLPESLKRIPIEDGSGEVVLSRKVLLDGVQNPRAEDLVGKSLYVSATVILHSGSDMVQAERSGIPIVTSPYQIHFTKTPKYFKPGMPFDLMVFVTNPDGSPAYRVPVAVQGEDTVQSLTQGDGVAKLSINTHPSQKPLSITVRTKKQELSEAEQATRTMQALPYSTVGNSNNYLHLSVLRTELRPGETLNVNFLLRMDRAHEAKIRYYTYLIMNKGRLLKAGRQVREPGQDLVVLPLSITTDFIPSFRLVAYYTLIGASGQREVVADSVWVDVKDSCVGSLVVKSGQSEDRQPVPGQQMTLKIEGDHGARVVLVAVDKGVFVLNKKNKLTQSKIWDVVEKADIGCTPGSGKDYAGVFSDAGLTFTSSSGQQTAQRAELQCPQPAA
Sequence of SRLC (Mus musculus), Q8VIF6 (Q8VIF6 other isoform, or with tags, fused parts or gaps): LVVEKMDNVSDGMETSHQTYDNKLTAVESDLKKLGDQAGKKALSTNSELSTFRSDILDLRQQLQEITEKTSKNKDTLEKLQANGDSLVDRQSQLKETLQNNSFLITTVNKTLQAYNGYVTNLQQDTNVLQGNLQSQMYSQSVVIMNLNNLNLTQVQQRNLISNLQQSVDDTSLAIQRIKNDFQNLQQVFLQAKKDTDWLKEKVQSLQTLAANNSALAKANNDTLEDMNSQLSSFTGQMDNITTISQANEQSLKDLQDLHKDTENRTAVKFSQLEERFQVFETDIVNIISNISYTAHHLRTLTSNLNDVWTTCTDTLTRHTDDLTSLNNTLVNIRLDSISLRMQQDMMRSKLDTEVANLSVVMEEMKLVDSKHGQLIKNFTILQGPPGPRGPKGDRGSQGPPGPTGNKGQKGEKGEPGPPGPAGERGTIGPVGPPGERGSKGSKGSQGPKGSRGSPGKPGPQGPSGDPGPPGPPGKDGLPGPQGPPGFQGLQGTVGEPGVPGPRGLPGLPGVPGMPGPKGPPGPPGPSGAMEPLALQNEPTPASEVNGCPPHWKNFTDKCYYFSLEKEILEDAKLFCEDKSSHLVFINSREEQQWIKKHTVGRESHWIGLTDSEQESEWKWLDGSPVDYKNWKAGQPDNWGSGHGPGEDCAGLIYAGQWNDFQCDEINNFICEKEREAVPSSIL
Sequence of PILRa (Mus musculus), Q2YSF3 (Q2YSF3 entry or part of it): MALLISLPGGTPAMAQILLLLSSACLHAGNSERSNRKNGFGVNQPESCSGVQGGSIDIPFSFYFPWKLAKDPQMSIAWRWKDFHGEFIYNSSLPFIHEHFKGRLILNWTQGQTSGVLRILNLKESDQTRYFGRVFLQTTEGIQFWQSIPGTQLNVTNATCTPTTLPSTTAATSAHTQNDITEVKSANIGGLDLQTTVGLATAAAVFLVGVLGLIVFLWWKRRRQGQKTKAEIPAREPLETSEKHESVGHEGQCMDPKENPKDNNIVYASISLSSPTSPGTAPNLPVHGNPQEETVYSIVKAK
Sequence of PILRb (Mus musculus), Q2YSF2 (Q2YSF2 entry or part of it): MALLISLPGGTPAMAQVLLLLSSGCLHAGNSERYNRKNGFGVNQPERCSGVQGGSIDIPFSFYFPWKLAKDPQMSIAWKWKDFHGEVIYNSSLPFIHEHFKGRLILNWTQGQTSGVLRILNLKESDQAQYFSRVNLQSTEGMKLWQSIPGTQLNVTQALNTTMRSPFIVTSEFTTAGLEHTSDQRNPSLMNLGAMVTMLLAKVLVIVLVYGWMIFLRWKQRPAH
Sequence of CHT (Homo sapiens) (chain, as listed by the source): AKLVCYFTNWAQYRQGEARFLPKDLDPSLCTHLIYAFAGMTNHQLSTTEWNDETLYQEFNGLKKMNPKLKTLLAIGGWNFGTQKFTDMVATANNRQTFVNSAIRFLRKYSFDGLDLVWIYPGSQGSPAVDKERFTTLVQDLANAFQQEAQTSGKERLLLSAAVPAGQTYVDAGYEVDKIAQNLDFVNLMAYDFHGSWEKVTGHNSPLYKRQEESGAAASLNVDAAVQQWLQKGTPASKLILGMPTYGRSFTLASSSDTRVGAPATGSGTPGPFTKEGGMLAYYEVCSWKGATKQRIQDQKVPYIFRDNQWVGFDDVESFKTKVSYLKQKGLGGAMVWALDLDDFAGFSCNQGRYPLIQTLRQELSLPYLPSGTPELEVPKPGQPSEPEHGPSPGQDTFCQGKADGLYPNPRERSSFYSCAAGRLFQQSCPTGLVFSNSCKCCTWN
Sequence of Aggrecan (Rattus norvegicus), NP_071526 (chain, as listed by the source): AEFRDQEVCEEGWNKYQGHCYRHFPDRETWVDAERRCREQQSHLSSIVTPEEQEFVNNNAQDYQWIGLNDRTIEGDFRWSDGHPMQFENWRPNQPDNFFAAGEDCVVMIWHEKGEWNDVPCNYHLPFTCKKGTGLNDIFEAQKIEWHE

For CHI3L1 (Homo sapiens), P36222, the “glycan array binding signal (z-score)” value in experiment [1] was -0.144; in [2], 0.381.

Consider Aggrecan (Rattus norvegicus), NP_071526, for which the “glycan array binding signal (z-score)” value in [3] was found to be 0.607. As to PILRb (Mus musculus), Q2YSF2, the “glycan array binding signal (z-score)” value in experiment [2] is 0.391. Consider Avaren (Actinomycete K97), for which the “glycan array binding signal (z-score)” value worked out at 2.52 in experiment [4], 14.7 in [5], 1.26 in experiment [3] and 11.2 in [6]. Consider PILRa (Mus musculus), Q2YSF3, for which the “glycan array binding signal (z-score)” value in experiment [7] was -0.059.

With CHT (Homo sapiens), the “glycan array binding signal (z-score)” value in experiment [8] was -0.189. Take SRLC (Mus musculus), Q8VIF6: the “glycan array binding signal (z-score)” value in [4] was -0.206; in experiment [9] it was -0.241. With C3b (Homo sapiens), P01024, the “glycan array binding signal (z-score)” value is -0.561 in [1] and 0.007 in experiment [4]. Take Siglec-8 (Homo sapiens), Q9NYZ4: the “glycan array binding signal (z-score)” value in [10] is -0.003.
